Among the data in PubChem BioAssay (NCATS) are Potency and outcome values, retold here.

The structures appear in SMILES notation. Records with an inconclusive call do not appear. Entries that show only a call come without a potency. The source made the active and inactive calls. Unless noted, calls follow the shape of the dose curve; as a rule, active = well fitted curve in the direction sought with a large enough effect; inconclusive = small, poorly fitted or top-dose-only effect, or another doubt; inactive = no such curve, though single readings can be large; an effect the other way counts as inactive or inconclusive.

Chain of Tumor susceptibility gene 101 protein (Homo sapiens) (Q99816 whole entry, looked up, the tested form may be a part): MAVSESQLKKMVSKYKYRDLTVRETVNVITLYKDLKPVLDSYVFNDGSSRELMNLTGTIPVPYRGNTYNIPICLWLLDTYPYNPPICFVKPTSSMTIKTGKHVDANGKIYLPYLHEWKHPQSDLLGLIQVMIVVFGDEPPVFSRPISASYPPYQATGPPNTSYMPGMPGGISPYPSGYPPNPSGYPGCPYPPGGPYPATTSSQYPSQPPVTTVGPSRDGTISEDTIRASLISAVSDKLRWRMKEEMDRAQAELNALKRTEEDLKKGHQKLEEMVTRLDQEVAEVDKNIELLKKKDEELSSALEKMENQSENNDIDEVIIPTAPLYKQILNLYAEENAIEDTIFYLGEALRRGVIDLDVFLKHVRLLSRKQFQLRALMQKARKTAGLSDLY
Chain of DNA polymerase III PolC-type (Bacillus subtilis (strain 168)) (P13267 whole entry, looked up): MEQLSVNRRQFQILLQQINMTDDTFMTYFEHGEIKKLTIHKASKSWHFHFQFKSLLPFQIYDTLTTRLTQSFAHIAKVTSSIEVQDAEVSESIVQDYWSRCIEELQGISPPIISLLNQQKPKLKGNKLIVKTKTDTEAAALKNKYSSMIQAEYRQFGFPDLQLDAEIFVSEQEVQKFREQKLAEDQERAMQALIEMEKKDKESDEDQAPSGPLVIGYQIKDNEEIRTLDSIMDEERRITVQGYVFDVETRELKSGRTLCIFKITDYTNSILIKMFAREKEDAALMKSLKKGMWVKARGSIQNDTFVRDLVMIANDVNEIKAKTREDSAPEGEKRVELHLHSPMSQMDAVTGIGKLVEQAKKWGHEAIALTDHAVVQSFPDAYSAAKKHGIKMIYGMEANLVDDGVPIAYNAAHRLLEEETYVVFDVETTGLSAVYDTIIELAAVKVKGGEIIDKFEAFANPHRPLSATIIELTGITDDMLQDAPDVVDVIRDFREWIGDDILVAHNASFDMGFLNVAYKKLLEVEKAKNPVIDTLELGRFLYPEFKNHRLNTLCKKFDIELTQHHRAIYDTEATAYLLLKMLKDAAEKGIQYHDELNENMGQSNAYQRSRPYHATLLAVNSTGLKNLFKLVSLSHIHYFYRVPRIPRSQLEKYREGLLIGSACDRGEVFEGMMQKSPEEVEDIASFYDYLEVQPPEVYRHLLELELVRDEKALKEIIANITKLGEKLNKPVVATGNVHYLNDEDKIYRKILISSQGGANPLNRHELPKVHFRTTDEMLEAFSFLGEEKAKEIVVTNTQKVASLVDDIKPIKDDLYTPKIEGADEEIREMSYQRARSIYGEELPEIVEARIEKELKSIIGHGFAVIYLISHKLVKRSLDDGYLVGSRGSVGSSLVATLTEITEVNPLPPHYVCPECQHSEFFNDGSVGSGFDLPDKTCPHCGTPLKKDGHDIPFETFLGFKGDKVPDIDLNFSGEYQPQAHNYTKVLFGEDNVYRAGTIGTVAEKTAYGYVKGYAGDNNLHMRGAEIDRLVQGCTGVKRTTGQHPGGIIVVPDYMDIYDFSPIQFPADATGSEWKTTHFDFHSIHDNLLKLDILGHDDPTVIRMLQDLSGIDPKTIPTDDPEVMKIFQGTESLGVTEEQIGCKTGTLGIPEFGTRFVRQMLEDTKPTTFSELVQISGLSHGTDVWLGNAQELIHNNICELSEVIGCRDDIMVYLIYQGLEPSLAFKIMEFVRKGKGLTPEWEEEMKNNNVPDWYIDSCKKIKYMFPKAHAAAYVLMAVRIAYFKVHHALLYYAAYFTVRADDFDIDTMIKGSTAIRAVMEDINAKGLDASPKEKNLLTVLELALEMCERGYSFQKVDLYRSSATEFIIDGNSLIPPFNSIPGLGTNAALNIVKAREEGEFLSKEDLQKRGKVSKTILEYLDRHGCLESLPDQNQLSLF

The target in one experiment is Ubiquitin carboxyl-terminal hydrolase 2 (Homo sapiens) (UniProt O75604). As to the kind of experiment: qHTS Validation Assay for Inhibitors of Ubiquitin-specific Protease USP2a Using CHOP2 as the Reporter (AID 463106). The note with it: USP2a cleavage of CHOP2 reporter, enzymatic; series mostly up to 38.3 µM. Summed up: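 Fluorescence read-out at Ex 485nm/Em 531nm after 60min RT, following addition of 25nM Ub-CHOP2 plus 25nM reporter substrate to USP2 core (10nM) pretreated 30min with compound. Data normalized to NEM full inhibition; concentration-response curves fitted.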
Chain of Ubiquitin carboxyl-terminal hydrolase 2 (Homo sapiens) (O75604 whole entry, looked up): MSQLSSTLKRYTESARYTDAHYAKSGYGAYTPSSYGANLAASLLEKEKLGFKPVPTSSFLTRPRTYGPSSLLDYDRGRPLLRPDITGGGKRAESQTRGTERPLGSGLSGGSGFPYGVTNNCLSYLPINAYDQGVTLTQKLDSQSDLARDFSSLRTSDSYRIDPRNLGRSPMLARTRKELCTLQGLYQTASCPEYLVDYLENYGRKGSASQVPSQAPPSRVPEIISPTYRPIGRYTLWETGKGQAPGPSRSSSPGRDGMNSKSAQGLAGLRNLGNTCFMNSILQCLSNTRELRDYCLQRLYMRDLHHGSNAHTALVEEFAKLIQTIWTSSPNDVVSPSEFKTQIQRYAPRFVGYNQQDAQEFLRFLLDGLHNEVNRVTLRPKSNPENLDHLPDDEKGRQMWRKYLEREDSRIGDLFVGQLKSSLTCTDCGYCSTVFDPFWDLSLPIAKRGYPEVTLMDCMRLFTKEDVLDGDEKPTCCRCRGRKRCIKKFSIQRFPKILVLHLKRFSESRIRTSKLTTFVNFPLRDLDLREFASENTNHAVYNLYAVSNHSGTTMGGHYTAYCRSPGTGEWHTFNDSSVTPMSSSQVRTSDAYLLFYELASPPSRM
Consider `NS(=O)(=O)C#Cc1ccccc1`, for which the Potency entry was “inactive”.

Turning to `C[N+]1(C)CCC(OC(=O)C(c2ccccc2)c2ccccc2)CC1`, the Potency entry was “inactive”.

For `COC1=C(OC)C(=O)c2ccccc2C1=O`, the Potency result is “inactive”.

For `CC(C)ON([C@@H](C(=O)NO)C(C)C)S(=O)(=O)c1ccc(-c2ccccc2)cc1`, the Potency result is “inactive”.

With `O=[N+]([O-])c1ccc2c(c1)S(=O)(=O)C=C2`, the Potency entry is “inactive”.

Turning to `CN1CCc2ccccc2Cc2[nH]c3ccccc3c2CC1`, the Potency entry was “inactive”.

Take `O=S(=O)(c1cccc2c(I)cccc12)N1CCCNCC1`: the Potency result was “inactive”.

On to `O=C1O/C(=C/Br)CCC1c1cccc2ccccc12` (stereo unspecified), for which the Potency entry is “inactive”.

For the compound `Cn1ncc(S(=O)(=O)Cc2ccccc2)c(Br)c1=O`, the Potency result was “inactive”.

Turning to `Oc1cc(O)cc(/C=C/c2ccc(O)c(O)c2)c1`, the Potency entry is “inactive”.

Consider `CCCCCCCCc1ccc(-c2ccc(C(=O)O)cc2)cc1`, for which the Potency entry was “inactive”.

For `COc1ccccc1N1CCN(CCN(C(=O)c2ccc(I)cc2)c2ccccn2)CC1`, the Potency result was “inactive”.

Consider `CCOC(=O)C1=C(C)NC(C)=C(C(=O)OCC)C1c1c(F)c(F)c(F)c(F)c1F`, for which the Potency entry is “inactive”.

For `CN(C)c1nc2c(Br)c(Br)c(Br)c(Br)c2[nH]1`, the Potency result was “inactive”.

Turning to `O=Nc1ccc2oc(=O)ccc2c1`, the Potency entry was “inactive”.

Turning to `NC[C@@H]1O[C@H](C23CC4CC(CC(C4)C2)C3)Cc2c1ccc(O)c2O`, the Potency result is “inactive”.

Regarding `Cc1ccc(S(=O)(=O)/C=C/C#N)cc1`, the Potency result was “inactive”.

`N=c1ccn2c(n1)O[C@H]1[C@H](O)[C@@H](CO)O[C@H]12`: the Potency entry is “inactive”.

Regarding `CCCC1(C)C(C#N)(C#N)C1(C#N)C#N`, the Potency entry was “inactive”.

Regarding `O=C(CCCCCN1CCN(c2ccccc2-c2ccccc2)CC1)NC1CCCc2ccccc21` (stereo unspecified), the Potency result is “inactive”.

For the next experiment, the target named is DNA polymerase III PolC-type (Bacillus subtilis (strain 168)) (UniProt P13267). The experiment in a line: qHTS Validation Assay for the Inhibitors of DNA Replication in Gram-Positive Bacteria (AID 485295).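 Also: reconstituted holoenzyme with PolC plus beta clamp SSB and primase; PicoGreen fluorescence of double-stranded DNA made on primed circular M13 template.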 The note with it: Gram-positive bacterial DNA replication assay; series mostly up to 57.1 µM. The procedure, abridged:
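Primed replication of single-stranded M13Gori by a four-protein B. subtilis holoenzyme is measured at room temperature. Double-stranded product is quantified by PicoGreen fluorescence after an EDTA stop; inhibition is scaled between DMSO and EDTA controls.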
Background: In qHTS, concentration-response curves come from the screen itself.
As to `Nc1ncnc2c1c(I)cn2[C@@H]1C[C@H](N)[C@@H](O)[C@H]1O`, the Potency result was “inactive”.

Regarding `CNCC[C@H](Oc1ccc(C(F)(F)F)cc1)c1ccccc1`, the Potency result was “inactive”.

As to `CN(C)c1ccc(/C=C2\C(=O)Nc3ccccc32)cc1`, the Potency result was “inactive”.

For the compound `Oc1ccccc1O`, the Potency result was “inactive”.

On to `CC12C(=O)OC(=O)C1(C)C1CCC2O1` (stereo unspecified), for which the Potency entry is “inactive”.

For the compound `Cc1cc2c(cc1Cl)N(C(=O)Nc1ccc(Oc3cccnc3C)nc1)CC2`, the Potency result is “inactive”.

For the compound `O=C(/C=C/c1ccc(O)cc1)c1ccc(O)cc1O`, the Potency result is “inactive”.

Turning to `O=C(c1ccc(Cl)cc1)N1CCN(c2ccc([N+](=O)[O-])c3ncccc23)CC1`, the Potency result was “inactive”.

As to `C[C@@H](CN1CCC(Cc2ccccc2)CC1)[C@@H](O)c1ccc(O)cc1`, the Potency entry was “inactive”.

Turning to `CC(=O)/C=C1\C(=O)N(C)c2ccccc21`, the Potency entry was “inactive”.

As to `CC(COc1ccc(/C=C/c2ccccc2)cc1)[N+](C)(C)C` (stereo unspecified), the Potency entry is “inactive”.

As for `COc1cc2nc(N3CCN(C(=O)OCc4ccccc4)C(C(=O)NC(C)(C)C)C3)nc(N)c2cc1OC` (stereo unspecified), the Potency result is “inactive”.

Take `CCOC(=O)N1CCN(/[N+]([O-])=N/Oc2ccc([N+](=O)[O-])cc2[N+](=O)[O-])CC1`: the Potency entry is “inactive”.

As to `NS(=O)(=O)C#Cc1ccccc1`, the Potency entry was “inactive”.

Take `C[N+]1(C)CCC(OC(=O)C(c2ccccc2)c2ccccc2)CC1`: the Potency result is “inactive”.

For `COC1=C(OC)C(=O)c2ccccc2C1=O`, the Potency result was “inactive”.

On to `CC(C)ON([C@@H](C(=O)NO)C(C)C)S(=O)(=O)c1ccc(-c2ccccc2)cc1`, for which the Potency entry is “inactive”.

In the case of `O=[N+]([O-])c1ccc2c(c1)S(=O)(=O)C=C2`, the Potency entry was “inactive”.

For `CN1CCc2ccccc2Cc2[nH]c3ccccc3c2CC1`, the Potency result was “inactive”.

In the case of `O=S(=O)(c1cccc2c(I)cccc12)N1CCCNCC1`, the Potency entry was “inactive”.

`O=C1O/C(=C/Br)CCC1c1cccc2ccccc12` (stereo unspecified): the Potency entry was “inactive”.

In the case of `Cn1ncc(S(=O)(=O)Cc2ccccc2)c(Br)c1=O`, the Potency result is “inactive”.

For `Oc1cc(O)cc(/C=C/c2ccc(O)c(O)c2)c1`, the Potency result was “inactive”.

As to `CCCCCCCCc1ccc(-c2ccc(C(=O)O)cc2)cc1`, the Potency result is “inactive”.

For the compound `COc1ccccc1N1CCN(CCN(C(=O)c2ccc(I)cc2)c2ccccn2)CC1`, the Potency entry was “inactive”.

In the case of `CCOC(=O)C1=C(C)NC(C)=C(C(=O)OCC)C1c1c(F)c(F)c(F)c(F)c1F`, the Potency result was “inactive”.

In the case of `CN(C)c1nc2c(Br)c(Br)c(Br)c(Br)c2[nH]1`, the Potency result is “inactive”.

Take `O=Nc1ccc2oc(=O)ccc2c1`: the Potency entry was “inactive”.

On to `NC[C@@H]1O[C@H](C23CC4CC(CC(C4)C2)C3)Cc2c1ccc(O)c2O`, for which the Potency result is “inactive”.

Turning to `Cc1ccc(S(=O)(=O)/C=C/C#N)cc1`, the Potency entry was “inactive”.

As to `N=c1ccn2c(n1)O[C@H]1[C@H](O)[C@@H](CO)O[C@H]12`, the Potency entry is “inactive”.

Turning to `CCCC1(C)C(C#N)(C#N)C1(C#N)C#N`, the Potency entry was “inactive”.

A further experiment has as its target Tumor susceptibility gene 101 protein (Homo sapiens) (UniProt Q99816). The experiment in a line: qHTS Validation Assay for Iinhibitors of HIV-1 Budding by Blocking the Interaction of PTAP/TSG101 (AID 485342; calls by dose curve). The note with it: TSG101-PTAP binding, fluorescence polarization, 4-point titration; series mostly up to 115 µM. Summed up: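 Fluorescence anisotropy measured PTAP-Tsg101 interaction. Final concentrations were 10 uM protein domain and 50 nM labeled peptide, equilibrated 20 min at room temperature.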
As to `Nc1ncnc2c1c(I)cn2[C@@H]1C[C@H](N)[C@@H](O)[C@H]1O`, the outcome was inactive.

With `CNCC[C@H](Oc1ccc(C(F)(F)F)cc1)c1ccccc1`, the compound was classed as inactive.

For the compound `CN(C)c1ccc(/C=C2\C(=O)Nc3ccccc32)cc1`, the compound was called inactive.

Regarding `Oc1ccccc1O`, the compound was classed as inactive.

Consider `CC12C(=O)OC(=O)C1(C)C1CCC2O1` (stereo unspecified), for which the outcome was inactive.

`Cc1cc2c(cc1Cl)N(C(=O)Nc1ccc(Oc3cccnc3C)nc1)CC2`: the result was inactive.

With `O=C(/C=C/c1ccc(O)cc1)c1ccc(O)cc1O`, the result was inactive.

As to `N#C/C(=C\c1ccc(O)c(O)c1)C(=O)NCCCc1ccccc1`, the compound was classed as inactive.

As for `O=C(c1ccc(Cl)cc1)N1CCN(c2ccc([N+](=O)[O-])c3ncccc23)CC1`, the result was inactive.

`CC(=O)/C=C1\C(=O)N(C)c2ccccc21`: the call was inactive.

As for `CC(COc1ccc(/C=C/c2ccccc2)cc1)[N+](C)(C)C` (stereo unspecified), the compound was classed as inactive.

For the compound `COc1cc2nc(N3CCN(C(=O)OCc4ccccc4)C(C(=O)NC(C)(C)C)C3)nc(N)c2cc1OC` (stereo unspecified), the result was inactive.

As for `CCOC(=O)N1CCN(/[N+]([O-])=N/Oc2ccc([N+](=O)[O-])cc2[N+](=O)[O-])CC1`, the compound was classed as inactive.

For the compound `NS(=O)(=O)C#Cc1ccccc1`, the compound was called inactive.

Regarding `COC1=C(OC)C(=O)c2ccccc2C1=O`, the outcome was inactive.

For the compound `CC(C)ON([C@@H](C(=O)NO)C(C)C)S(=O)(=O)c1ccc(-c2ccccc2)cc1`, the compound was called inactive.

Turning to `CN1CCc2ccccc2Cc2[nH]c3ccccc3c2CC1`, the outcome was inactive.

For the compound `O=S(=O)(c1cccc2c(I)cccc12)N1CCCNCC1`, the compound was called inactive.

Regarding `O=C1O/C(=C/Br)CCC1c1cccc2ccccc12` (stereo unspecified), the call was inactive.

Consider `Cn1ncc(S(=O)(=O)Cc2ccccc2)c(Br)c1=O`, for which the outcome was inactive.

For `Oc1cc(O)cc(/C=C/c2ccc(O)c(O)c2)c1`, the compound was called inactive.

On to `CCCCCCCCc1ccc(-c2ccc(C(=O)O)cc2)cc1`, for which the result was inactive.

As to `COc1ccccc1N1CCN(CCN(C(=O)c2ccc(I)cc2)c2ccccn2)CC1`, the compound was classed as inactive.

With `CN(C)c1nc2c(Br)c(Br)c(Br)c(Br)c2[nH]1`, the compound was called inactive.

Take `O=Nc1ccc2oc(=O)ccc2c1`: the compound was called inactive.

Consider `NC[C@@H]1O[C@H](C23CC4CC(CC(C4)C2)C3)Cc2c1ccc(O)c2O`, for which the compound was called inactive.

As to `Cc1ccc(S(=O)(=O)/C=C/C#N)cc1`, the compound was called inactive.

`N=c1ccn2c(n1)O[C@H]1[C@H](O)[C@@H](CO)O[C@H]12`: the call was inactive.

Turning to `CCCC1(C)C(C#N)(C#N)C1(C#N)C#N`, the outcome was inactive.
